Data: the supplement of paper PMC10849652
The full data set covers some 7,900 targets. This sample favours those with a hit. About 0.6% of all pairs of compound and target were hits. Values without a mark were called inactive.

Key:
Experiment in all cases: log2 fold change, soluble protein after heating vs DMSO (PISA); higher = thermal stabilisation; K562 cells, 10 uM, 30 min; active = over 0.2 and 3.5 SD of the protein, either way, in both replicates (recomputed)
[1] = compound: NC(=O)Nc1cc(-c2cccc(F)c2)sc1C(=O)N[C@H]1CCCNC1
Procedure, shortened: (§1)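 Soluble protein was quantified by TMTpro 16plex LC-MS/MS after channel sums were equalised. It was obtained as the supernatant after 21,000xg for 90 min from pooled aliquots of K562 cells (2×10^6 cells/mL, 10 μM compound, 30 min) heated for 3 min across 48°C-58°C and extracted in PBS with 0.5% NP-40 at 4°C. Thermal stability values are relative to control samples and come from duplicates. They are given as log2 fold changes.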

[2] = compound: NC(=O)c1cnc(N[C@@H]2CCCC[C@@H]2N)nc1Nc1cccc(-n2nccn2)c1
Procedure, shortened: as §1

[3] = compound: NC1(c2ccc(-c3nc4ccn5c(=O)[nH]nc5c4cc3-c3ccccc3)cc2)CCC1
Procedure, shortened: as §1

[4] = compound: NCC(=O)Nc1ccc(-n2nc(C(F)(F)F)cc2-c2ccc3c(ccc4ccccc43)c2)cc1
Procedure, shortened: as §1

[5] = compound: Nc1ccccc1NC(=O)c1ccc(CNC(=O)OCc2cccnc2)cc1 [entinostat]
Procedure, shortened: as §1

[6] = compound: O=C(CCCCCCC(=O)Nc1ccccc1)NO [vorinostat]
Procedure, shortened: as §1

[7] = compound: O=C(CCCCCCNC(=O)c1cnc(N(c2ccccc2)c2ccccc2Cl)nc1)NO [citarinostat]
Procedure, shortened: as §1

[8] = compound: O=C(O)c1ccc2c(c1)nc(Nc1cccc(Cl)c1)c1ccncc12 [silmitasertib]
Procedure, shortened: as §1

[9] = compound: O=C1NC(=O)C(c2cnc3ccccn23)=C1c1cn2c3c(cc(F)cc13)CN(C(=O)N1CCCCC1)CC2
Procedure, shortened: as §1

[10] = compound: c1cc(OCCN2CCCCC2)cc(-c2n[nH]c3ccc(-c4nnc[nH]4)cc23)c1
Procedure, shortened: as §1

Sequence of UniProt Q9BUK6 (Q9BUK6 whole entry, looked up): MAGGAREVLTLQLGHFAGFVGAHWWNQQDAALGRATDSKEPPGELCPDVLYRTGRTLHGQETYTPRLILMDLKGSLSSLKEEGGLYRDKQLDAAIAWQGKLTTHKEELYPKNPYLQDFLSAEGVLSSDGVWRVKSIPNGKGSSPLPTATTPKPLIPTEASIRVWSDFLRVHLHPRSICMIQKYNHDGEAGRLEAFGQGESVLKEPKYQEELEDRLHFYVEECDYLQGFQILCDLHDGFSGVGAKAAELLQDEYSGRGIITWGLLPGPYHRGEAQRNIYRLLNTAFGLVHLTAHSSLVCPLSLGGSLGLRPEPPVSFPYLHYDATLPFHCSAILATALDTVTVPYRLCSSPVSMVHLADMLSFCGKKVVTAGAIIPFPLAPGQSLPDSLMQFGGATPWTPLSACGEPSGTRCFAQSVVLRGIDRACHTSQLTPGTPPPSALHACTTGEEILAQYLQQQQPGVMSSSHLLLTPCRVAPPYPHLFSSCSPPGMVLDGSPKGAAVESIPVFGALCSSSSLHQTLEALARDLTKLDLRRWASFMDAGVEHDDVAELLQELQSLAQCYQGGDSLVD
Sequence of UniProt Q9BW27 (Q9BW27 whole entry, looked up): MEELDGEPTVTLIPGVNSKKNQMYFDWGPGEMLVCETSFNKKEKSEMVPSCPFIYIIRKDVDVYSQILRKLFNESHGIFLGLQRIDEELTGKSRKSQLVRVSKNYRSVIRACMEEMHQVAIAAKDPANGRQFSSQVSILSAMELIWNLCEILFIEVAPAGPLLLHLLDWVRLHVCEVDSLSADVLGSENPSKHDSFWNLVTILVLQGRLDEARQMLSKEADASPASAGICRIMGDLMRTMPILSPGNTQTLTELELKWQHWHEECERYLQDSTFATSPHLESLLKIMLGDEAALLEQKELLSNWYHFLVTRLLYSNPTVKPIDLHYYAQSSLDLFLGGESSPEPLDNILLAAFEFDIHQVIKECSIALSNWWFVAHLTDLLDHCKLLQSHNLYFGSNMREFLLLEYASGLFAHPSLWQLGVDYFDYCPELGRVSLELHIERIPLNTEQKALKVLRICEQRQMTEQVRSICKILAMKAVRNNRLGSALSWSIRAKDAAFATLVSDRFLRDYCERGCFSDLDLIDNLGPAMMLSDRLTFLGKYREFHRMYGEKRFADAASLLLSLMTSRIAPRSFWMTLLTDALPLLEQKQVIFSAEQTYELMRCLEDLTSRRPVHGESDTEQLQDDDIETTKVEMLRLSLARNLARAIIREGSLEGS
Sequence of UniProt Q9Y2X3 (Q9Y2X3 whole entry, looked up): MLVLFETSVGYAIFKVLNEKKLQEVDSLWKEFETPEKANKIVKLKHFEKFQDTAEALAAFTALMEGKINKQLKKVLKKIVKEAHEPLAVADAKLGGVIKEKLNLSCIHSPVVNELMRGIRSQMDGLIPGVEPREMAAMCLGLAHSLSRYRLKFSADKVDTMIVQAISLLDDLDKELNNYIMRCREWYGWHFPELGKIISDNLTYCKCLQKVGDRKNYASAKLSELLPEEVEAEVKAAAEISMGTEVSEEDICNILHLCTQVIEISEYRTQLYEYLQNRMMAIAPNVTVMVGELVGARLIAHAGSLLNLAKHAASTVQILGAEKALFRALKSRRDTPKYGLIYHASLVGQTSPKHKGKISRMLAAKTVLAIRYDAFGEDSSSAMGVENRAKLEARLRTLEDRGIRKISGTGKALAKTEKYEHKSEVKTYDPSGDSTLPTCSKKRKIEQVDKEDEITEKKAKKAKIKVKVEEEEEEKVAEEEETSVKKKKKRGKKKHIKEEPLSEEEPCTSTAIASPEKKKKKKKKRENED
Sequence of UniProt Q8NBF2 (Q8NBF2 whole entry, looked up): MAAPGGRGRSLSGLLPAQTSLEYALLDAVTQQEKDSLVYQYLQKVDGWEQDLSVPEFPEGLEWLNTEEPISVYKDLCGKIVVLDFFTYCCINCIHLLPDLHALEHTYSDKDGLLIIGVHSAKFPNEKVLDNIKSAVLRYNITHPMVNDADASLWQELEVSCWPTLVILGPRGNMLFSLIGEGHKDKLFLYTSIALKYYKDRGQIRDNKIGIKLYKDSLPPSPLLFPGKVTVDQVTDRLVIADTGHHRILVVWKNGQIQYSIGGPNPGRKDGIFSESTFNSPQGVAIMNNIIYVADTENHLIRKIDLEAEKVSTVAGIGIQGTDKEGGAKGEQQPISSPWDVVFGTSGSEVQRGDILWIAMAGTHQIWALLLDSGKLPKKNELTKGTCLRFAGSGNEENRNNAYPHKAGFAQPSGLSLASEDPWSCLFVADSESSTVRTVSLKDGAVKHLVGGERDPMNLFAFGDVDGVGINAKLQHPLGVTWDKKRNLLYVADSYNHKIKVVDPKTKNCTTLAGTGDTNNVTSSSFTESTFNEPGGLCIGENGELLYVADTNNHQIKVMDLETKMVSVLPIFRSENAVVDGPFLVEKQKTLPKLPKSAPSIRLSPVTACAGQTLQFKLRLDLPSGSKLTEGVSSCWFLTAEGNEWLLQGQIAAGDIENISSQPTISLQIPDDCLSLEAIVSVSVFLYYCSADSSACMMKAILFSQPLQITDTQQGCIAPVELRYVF
Sequence of UniProt Q4G0T1 (Q4G0T1 whole entry, looked up): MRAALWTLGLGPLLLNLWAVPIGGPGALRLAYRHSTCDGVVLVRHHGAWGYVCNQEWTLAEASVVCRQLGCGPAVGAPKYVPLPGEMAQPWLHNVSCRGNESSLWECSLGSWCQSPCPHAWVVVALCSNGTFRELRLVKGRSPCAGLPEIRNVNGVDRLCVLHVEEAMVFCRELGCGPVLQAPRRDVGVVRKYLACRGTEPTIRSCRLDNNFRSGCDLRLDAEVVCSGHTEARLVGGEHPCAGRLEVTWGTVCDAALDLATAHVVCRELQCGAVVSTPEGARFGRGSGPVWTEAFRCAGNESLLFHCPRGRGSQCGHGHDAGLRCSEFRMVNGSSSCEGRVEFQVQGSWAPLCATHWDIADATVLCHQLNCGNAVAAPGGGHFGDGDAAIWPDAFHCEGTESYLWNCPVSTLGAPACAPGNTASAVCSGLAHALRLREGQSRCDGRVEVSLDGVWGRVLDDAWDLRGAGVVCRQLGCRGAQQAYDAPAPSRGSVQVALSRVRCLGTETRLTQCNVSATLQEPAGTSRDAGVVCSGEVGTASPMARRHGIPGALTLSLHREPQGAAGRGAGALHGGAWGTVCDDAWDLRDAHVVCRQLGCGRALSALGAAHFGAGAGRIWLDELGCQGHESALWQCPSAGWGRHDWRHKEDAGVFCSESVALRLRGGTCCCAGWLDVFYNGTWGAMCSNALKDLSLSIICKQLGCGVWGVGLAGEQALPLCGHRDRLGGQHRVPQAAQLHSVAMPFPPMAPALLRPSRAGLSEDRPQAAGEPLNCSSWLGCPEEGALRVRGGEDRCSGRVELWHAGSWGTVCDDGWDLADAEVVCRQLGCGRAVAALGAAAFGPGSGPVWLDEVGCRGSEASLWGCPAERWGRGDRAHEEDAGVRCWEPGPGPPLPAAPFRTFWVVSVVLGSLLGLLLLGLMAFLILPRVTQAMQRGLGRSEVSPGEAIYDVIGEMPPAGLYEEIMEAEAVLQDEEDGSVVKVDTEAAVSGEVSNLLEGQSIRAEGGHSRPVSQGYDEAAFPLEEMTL
Sequence of UniProt Q9BVC4 (Q9BVC4 whole entry, looked up): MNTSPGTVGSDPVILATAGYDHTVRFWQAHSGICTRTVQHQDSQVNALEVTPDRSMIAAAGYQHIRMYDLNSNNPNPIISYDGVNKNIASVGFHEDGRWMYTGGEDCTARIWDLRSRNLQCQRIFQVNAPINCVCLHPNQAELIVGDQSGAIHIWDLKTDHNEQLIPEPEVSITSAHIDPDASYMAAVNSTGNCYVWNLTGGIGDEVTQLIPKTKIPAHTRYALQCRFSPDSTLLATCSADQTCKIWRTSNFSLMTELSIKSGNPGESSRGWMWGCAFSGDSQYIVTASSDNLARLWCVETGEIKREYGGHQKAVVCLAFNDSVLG
Sequence of UniProt Q9UH92 (Q9UH92 whole entry, looked up): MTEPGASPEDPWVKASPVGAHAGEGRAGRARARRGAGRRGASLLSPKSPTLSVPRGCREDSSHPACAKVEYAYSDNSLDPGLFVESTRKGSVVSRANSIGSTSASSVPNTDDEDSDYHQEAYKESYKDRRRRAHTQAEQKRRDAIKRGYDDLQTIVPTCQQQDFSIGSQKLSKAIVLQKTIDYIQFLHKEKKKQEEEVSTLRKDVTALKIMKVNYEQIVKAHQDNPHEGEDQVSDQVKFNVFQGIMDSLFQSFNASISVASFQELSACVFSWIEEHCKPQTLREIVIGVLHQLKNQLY
Sequence of UniProt O43809 (O43809 whole entry, looked up): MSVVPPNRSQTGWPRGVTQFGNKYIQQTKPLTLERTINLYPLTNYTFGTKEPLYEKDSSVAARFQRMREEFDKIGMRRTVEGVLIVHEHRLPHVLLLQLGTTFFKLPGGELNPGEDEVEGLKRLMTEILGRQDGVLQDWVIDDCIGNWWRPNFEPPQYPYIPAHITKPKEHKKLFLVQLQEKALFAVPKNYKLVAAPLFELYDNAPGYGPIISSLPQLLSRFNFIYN
Sequence of UniProt P68402 (P68402 whole entry, looked up): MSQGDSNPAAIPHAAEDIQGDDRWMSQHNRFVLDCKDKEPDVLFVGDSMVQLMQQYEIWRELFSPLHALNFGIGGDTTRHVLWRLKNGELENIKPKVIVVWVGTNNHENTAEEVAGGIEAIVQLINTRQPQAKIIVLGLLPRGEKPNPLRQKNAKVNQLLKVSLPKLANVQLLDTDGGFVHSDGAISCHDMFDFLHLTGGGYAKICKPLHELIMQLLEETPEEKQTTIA
Sequence of UniProt Q8WUY8 (Q8WUY8 whole entry, looked up): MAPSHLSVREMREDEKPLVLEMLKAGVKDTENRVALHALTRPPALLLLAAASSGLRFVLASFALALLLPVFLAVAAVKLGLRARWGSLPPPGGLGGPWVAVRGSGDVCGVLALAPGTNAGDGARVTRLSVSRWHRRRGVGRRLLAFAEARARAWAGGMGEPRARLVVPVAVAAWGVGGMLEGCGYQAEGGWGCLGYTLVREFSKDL
Sequence of UniProt P56556 (P56556 whole entry, looked up): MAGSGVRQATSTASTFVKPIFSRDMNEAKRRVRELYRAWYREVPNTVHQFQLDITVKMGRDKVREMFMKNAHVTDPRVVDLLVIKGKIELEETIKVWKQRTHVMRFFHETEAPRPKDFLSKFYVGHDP

| Target | log2 fold change [1] | log2 fold change [2] | log2 fold change [3] | log2 fold change [4] | log2 fold change [5] | log2 fold change [6] | log2 fold change [7] | log2 fold change [8] | log2 fold change [9] | log2 fold change [10] |
| --- | --- | --- | --- | --- | --- | --- | --- | --- | --- | --- |
| NT5DC1 (UniProt Q5TFE4) | -0.057 | -0.052 | -0.003 | -0.012 | -0.037 | -0.013 | 0.003 | 0.025 | -0.038 | 0.236 (active) |
| MRPS16 (UniProt Q9Y3D3) | 0.026 | -0.04 | -0.079 | -0.05 | 0.075 | 0.133 | 0.057 | -0.063 | -0.016 | -0.036 |
| NUP85 (UniProt Q9BW27) | 0.01 | -0.014 | -0.092 | -0.035 | -0.011 | 0.021 | 0.031 | 0.047 | -0.041 | -0.041 |
| MSTO1 (UniProt Q9BUK6) | 0.013 | 0.015 | -0.144 | -0.059 | -0.005 | 0.053 | 0.08 | -0.015 | -0.045 | 0.017 |
| NECTIN2 (UniProt Q92692) | 0 | 0.107 | 0.056 | 0.099 | -0.029 | -0.041 | 0.034 | -0.081 | -0.03 | -0.006 |
| NUDT1 (UniProt P36639) | 0.159 | 0.145 | 1.01 (active) | -0.129 | -0.026 | 0.033 | -0.073 | -0.091 | 0.791 | 0.572 |
| NAT14 (UniProt Q8WUY8) | 0.038 | -0.135 | -0.108 | -0.33 | -0.033 |  | 0.04 | 0 | -0.037 | -0.108 |
| PAFAH1B2 (UniProt P68402) | 0.015 | 0.049 | -0.037 | -0.025 | 0.045 | -0.088 | 0.021 | 0.106 | -0.048 | -0.097 |
| MRPS21 (UniProt P82921) | -0.009 | 0.137 | -0.003 | 0.095 | -0.004 |  | 0.07 | -0.156 | 0.024 | -0.05 |
| NHLRC2 (UniProt Q8NBF2) | -0.077 | -0.02 | -0.171 | -0.065 | 0.009 | 0.02 | -0.007 | 0.009 | -0.063 | -0.015 |
| NA isoform 3 (UniProt Q4G0T1) | -0.114 | -0.207 | 0.015 | -0.02 | 0.01 |  |  | 0.037 |  |  |
| PAFAH2 (UniProt Q99487) | 0.079 | -0.194 |  | 0.04 | 0.075 |  |  |  |  |  |
| NDUFA6 (UniProt P56556) | -0.023 | 0.028 | -0.113 | -0.083 | 0.056 | 0.118 | 0.036 | -0.016 | -0.131 | -0.011 |
| MT-ND1 (UniProt P03886) | 0.166 | 0.244 | -0.004 | 0.289 | -0.051 |  | 0.05 | 0.039 | 0.1 | -0.075 |
| OTULIN (UniProt Q96BN8) | 0.008 | -0.017 | -0.183 | -0.093 | 0.097 | 0.038 | -0.005 | 0.086 | -0.143 | -0.077 |
| NCBP2AS2 (UniProt Q69YL0) | -0.21 | -0.161 | -0.312 | -0.157 | -0.004 | 0.024 | 0 | 0.024 |  | -0.046 |

| Target | log2 fold change [1] | log2 fold change [2] | log2 fold change [3] | log2 fold change [4] | log2 fold change [5] | log2 fold change [6] | log2 fold change [7] | log2 fold change [8] | log2 fold change [9] | log2 fold change [10] |
| --- | --- | --- | --- | --- | --- | --- | --- | --- | --- | --- |
| NFATC2IP (UniProt Q8NCF5) | -0.016 | -0.017 | -0.087 | -0.011 | 0.035 | 0.078 | 0.075 | -0.017 | 0.02 | -0.011 |
| MTFR1L (UniProt Q9H019) | -0.069 | -0.079 |  | -0.005 | 0.069 | 0.356 |  |  | -0.014 |  |
| MLX (UniProt Q9UH92) | 0.144 | -0.115 | -0.177 |  | 0.005 | 0.095 | 0.139 | -0.091 | -0.086 | -0.175 |
| NOP58 (UniProt Q9Y2X3) | -0.012 | 0.052 | 0.316 | 0.043 | -0.05 | -0.087 | -0.048 | 0.108 | 0.082 | -0.119 |
| OGFOD1 (UniProt Q8N543) | 0.015 | 0.021 | -0.08 | -0.056 | -0.002 | 0.005 | 0.012 | 0.02 | -0.072 | -0.006 |
| MRPS31 (UniProt Q92665) | -0.001 | 0.03 | -0.05 | 0 | -0.011 | -0.039 | 0.008 | -0.012 | -0.036 | -0.083 |
| MLST8 (UniProt Q9BVC4) | 0.064 | -0.201 | -0.182 | -0.082 | 0.127 |  | 0.043 | 0.105 | -0.03 | -0.025 |
| NFYB (UniProt P25208) | -0.022 | 0.102 | -0.074 | 0.069 | -0.001 | -0.038 | -0.006 | 0.043 |  | 0.033 |
| MKRN2 (UniProt Q9H000) | -0.007 | 0 | 0.094 | -0.044 | 0.104 | 0.228 | 0.042 | 0.047 | 0.052 | -0.129 |
| NIPSNAP3B (UniProt Q9BS92) | 0.279 | 0.011 | -0.069 | 0.053 | -0.001 | -0.064 | 0.137 | -0.022 |  | -0.09 |
| NPC1L1 (UniProt Q9UHC9) | 0.011 | -0.038 | -0.104 | -0.024 | -0.011 |  | 0.036 | -0.028 |  | 0.054 |
| NAGPA (UniProt Q9UK23) | 0.051 | -0.045 | 0.03 |  | 0.04 | -0.122 | 0.074 | -0.237 | 0.043 | -0.023 |
| NUDT21 (UniProt O43809) | -0.042 | -0.002 | 0.049 | -0.007 | 0.037 | -0.078 | 0.029 | -0.124 | 0.062 | -0.131 |
| MITF (UniProt O75030) | -0.023 | 0.021 | -0.11 | 0.302 | -0.048 | 0.2 | 0.083 | 0.071 |  | -0.022 |
| MPHOSPH10 (UniProt O00566) | 0.089 | 0.016 | 0.186 | 0.064 | 0.017 | 0.045 | 0.062 | 0.112 | 0.067 | -0.169 |
| ORC5 (UniProt O43913) | -0.322 | -0.188 | -0.253 | -0.058 | -0.101 | 0.139 | 0.039 | -0.072 |  | -0.004 |
